SMILES strings stand for the structures. Compounds without any hit were thinned out: in the full panel of roughly 83,000, 20% have a hit.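 Single-concentration screen, 48 h exposure, 96-well plates. Endpoint: percent growth. Below 10 = active.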 Active and inactive are the calls of the source.

The assay has as its system MDA-MB-468 breast. As to the kind of experiment: NCI-60 one-dose screen, 48 h (100 = growth as untreated, 0 = no growth, -100 = all killed). Conditions: 10 µM unless noted.
As for `COC(=O)[C@@H](C)C[C@H](Cc1ccccc1)NC(=O)c1cccc([C@@H](C[C@H](C(C)C)N(C)C(=O)[C@@H](NC(=O)[C@H]2CCCCN2C)C2CC2)OC(C)=O)n1`, the growth is 35.3% (inactive). Turning to `C=CCCCN=C=S`, the growth was 33.9% (inactive). Next, `ClCCN(CCCl)Cc1ccc(Nc2ccnc3cc(Cl)ccc23)cc1`: -0.105% (active); `CC[C@@H](C)/C=C(C)/C=C/C(=O)c1c(O)c(-c2ccc(O)cc2)cn(O)c1=O`: -25% (active); `CCC1CN1CCCCN1CC1CC` (stereo unspecified): 101% (inactive). The result for `N#CC1(c2ccccc2)CCN(Cc2ccccc2)CC1` reads 90.2% (inactive).

The values above are taken from PubChem BioAssay (NCI).
